# The supplement of paper PMC8728848
# This excerpt belongs to a sample that is enriched for the strongest signals.
# Tests used:
# Test in all cases: glycan array binding signal (z-score within array); higher = stronger binding
# Conditions in all cases: glycan notation: IUPAC condensed, linker removed
# [1] = biological target: Fuc(a1-2)Gal(b1-3)GalNAc(b1-3)Gal(b1-4)Glc
# Summary of the method: (§1)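 Glycan array binding is given as a within-array Z-score, which can be read as non-binding when negative. The arrays, 3228 of them, came from the Consortium for Functional Glycomics database and were retained only where the protein sequence was available. Z-scores were averaged across arrays of the same protein sequence at different concentrations or buffers and across linkers.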
# [2] = biological target: Fuc(a1-2)Gal(b1-3)GlcNAc(b1-3)Gal(b1-4)Glc
# Summary of the method: as §1
# [3] = biological target: Fuc(a1-2)Gal(b1-3)GlcNAc(b1-3)[Fuc(a1-2)Gal(b1-3)GlcNAc(b1-6)]GalNAc
# Summary of the method: as §1
# [4] = biological target: Fuc(a1-2)Gal(b1-3)[Fuc(a1-4)]GlcNAc(b1-2)Man(a1-3)[Fuc(a1-2)Gal(b1-3)[Fuc(a1-4)]GlcNAc(b1-2)Man(a1-6)]Man(b1-4)GlcNAc(b1-4)[Fuc(a1-6)]GlcNAc(b1-4)[Fuc(a1-6)]GlcNAc
# Summary of the method: as §1
# [5] = biological target: Fuc(a1-2)Gal(b1-4)GlcNAc(b1-3)Gal(b1-4)GlcNAc
# Summary of the method: as §1
# [6] = biological target: Fuc(a1-2)Gal(b1-4)GlcNAc(b1-3)Gal(b1-4)GlcNAc(b1-3)Gal(b1-4)GlcNAc
# Summary of the method: as §1
# [7] = biological target: Fuc(a1-2)Gal3S(b1-4)GlcNAc
# Summary of the method: as §1
# [8] = biological target: Fuc(a1-2)Gal6S(b1-4)Glc6S
# Summary of the method: as §1
# [9] = biological target: Fuc(a1-2)[Gal(a1-3)]Gal(b1-4)GlcNAc
# Summary of the method: as §1
# [10] = biological target: Fuc(a1-2)[Gal(a1-3)]Gal(b1-4)GlcNAc(b1-2)Man(a1-3)[Fuc(a1-2)[Gal(a1-3)]Gal(b1-4)GlcNAc(b1-2)Man(a1-6)]Man(b1-4)GlcNAc(b1-4)[Fuc(a1-6)]GlcNAc
# Summary of the method: as §1
# [11] = biological target: Fuc(a1-2)[GalNAc(a1-3)]Gal(b1-3)GlcNAc
# Summary of the method: as §1
# [12] = biological target: Fuc(a1-2)[GalNAc(a1-3)]Gal(b1-4)GlcNAc
# Summary of the method: as §1
# [13] = biological target: Fuc(a1-2)[GalNAc(a1-3)]Gal(b1-4)GlcNAc(b1-2)Man
# Summary of the method: as §1
# [14] = biological target: Fuc(a1-2)[GalNAc(a1-3)]Gal(b1-4)[Fuc(a1-3)]GlcNAc(b1-3)GalNAc
# Summary of the method: as §1
# [15] = biological target: Fuc(a1-3)GlcNAc
# Summary of the method: as §1
# [16] = biological target: Gal(a1-3)Gal(b1-3)GlcNAc(b1-2)Man(a1-3)[Gal(a1-3)Gal(b1-3)GlcNAc(b1-2)Man(a1-6)]Man(b1-4)GlcNAc(b1-4)GlcNAc
# Summary of the method: as §1
# [17] = biological target: Gal(a1-4)Gal(b1-4)GlcNAc(b1-3)Gal(b1-4)Glc
# Summary of the method: as §1
# [18] = biological target: Gal(b1-3)Gal
# Summary of the method: as §1
# [19] = biological target: Gal(b1-3)GalNAc(a1-3)[Fuc(a1-2)]Gal(b1-4)GlcNAc
# Summary of the method: as §1
# [20] = biological target: Gal(b1-3)GlcNAc(a1-3)Gal(b1-4)GlcNAc
# Summary of the method: as §1
# [21] = biological target: Gal(b1-3)GlcNAc(b1-3)Gal(b1-4)Glc
# Summary of the method: as §1
# [22] = biological target: Gal(b1-3)GlcNAc(b1-3)Gal(b1-4)GlcNAc
# Summary of the method: as §1
# [23] = biological target: Gal(b1-3)[Fuc(a1-4)]GlcNAc(b1-3)Gal(b1-4)[Fuc(a1-3)]GlcNAc
# Summary of the method: as §1
# [24] = biological target: Gal(b1-3)[Neu5Ac(b2-6)]GalNAc
# Summary of the method: as §1
# [25] = biological target: Gal(b1-4)GalNAc(a1-3)[Fuc(a1-2)]Gal(b1-4)GlcNAc
# Summary of the method: as §1
# [26] = biological target: Gal(b1-4)GlcNAc(b1-2)Man(a1-3)[Gal(b1-4)GlcNAc(b1-2)Man(a1-6)][GlcNAc(b1-4)]Man(b1-4)GlcNAc(b1-4)[Fuc(a1-6)]GlcNAc
# Summary of the method: as §1
# [27] = biological target: GalNAc(a1-3)Gal
# Summary of the method: as §1
# [28] = biological target: Glc(a1-6)Glc(a1-6)Glc
# Summary of the method: as §1
# [29] = biological target: GlcNAc(a1-4)Gal(b1-4)GlcNAc(b1-3)Gal(b1-4)GlcNAc
# Summary of the method: as §1
# [30] = biological target: GlcNAc(b1-2)Man(a1-3)[GlcNAc(b1-4)][GlcNAc(b1-2)Man(a1-6)]Man(b1-4)GlcNAc(b1-4)GlcNAc
# Summary of the method: as §1
# [31] = biological target: GlcNAc(b1-3)[GlcNAc(b1-6)]GlcNAc(b1-4)GlcNAc
# Summary of the method: as §1
# [32] = biological target: GlcNAc(b1-6)Gal(b1-4)GlcNAc
# Summary of the method: as §1
# [33] = biological target: Man(b1-4)GlcNAc
# Summary of the method: as §1
# [34] = biological target: Neu5Ac(a2-3)Gal(b1-3)[Fuc(a1-4)]GlcNAc
# Summary of the method: as §1
# [35] = biological target: Neu5Ac(a2-3)Gal(b1-4)GlcNAc(b1-3)Gal(b1-4)GlcNAc
# Summary of the method: as §1
# [36] = biological target: Neu5Ac(a2-3)Gal(b1-4)GlcNAc(b1-3)Gal(b1-4)GlcNAc(b1-3)Gal(b1-4)GlcNAc(b1-2)Man(a1-3)[Neu5Ac(a2-3)Gal(b1-4)GlcNAc(b1-3)Gal(b1-4)GlcNAc(b1-3)Gal(b1-4)GlcNAc(b1-2)Man(a1-6)]GalNAc
# Summary of the method: as §1
# [37] = biological target: Neu5Ac(a2-3)Gal(b1-4)[Fuc(a1-3)]GlcNAc(b1-3)Gal(b1-4)GlcNAc
# Summary of the method: as §1
# [38] = biological target: Neu5Ac(a2-6)Gal(b1-4)GlcNAc(b1-2)Man(a1-3)[GlcNAc(b1-4)][Neu5Ac(a2-6)Gal(b1-4)GlcNAc(b1-2)Man(a1-6)]Man(b1-4)GlcNAc(b1-4)GlcNAc
# Summary of the method: as §1
# [39] = biological target: Neu5Ac(a2-6)Gal(b1-4)GlcNAc(b1-2)Man(a1-6)[Man(a1-3)]Man(b1-4)GlcNAc(b1-4)GlcNAc
# Summary of the method: as §1
# [40] = biological target: Neu5Ac(a2-6)Gal(b1-4)GlcNAc(b1-3)Gal(b1-4)GlcNAc(b1-2)Man(a1-3)[Neu5Ac(a2-6)Gal(b1-4)GlcNAc(b1-3)Gal(b1-4)GlcNAc(b1-2)Man(a1-6)]GalNAc
# Summary of the method: as §1
# [41] = biological target: Neu5Ac(a2-6)Gal(b1-4)GlcNAc(b1-6)[Gal(b1-3)GlcNAc(b1-3)]Gal(b1-4)Glc
# Summary of the method: as §1
# [42] = biological target: Neu5Ac(b2-6)Gal(b1-4)GlcNAc
# Summary of the method: as §1
# [43] = biological target: Neu5Gc(a2-3)Gal(b1-4)[Fuc(a1-3)]GlcNAc
# Summary of the method: as §1
binder,measurement,setting,value
"Gal 2 (Homo sapiens), P05162 (protein) MTGELEVKNMDMKPGSTLKITGSIADGTDGFVINLGQGTDKLNLHFNPRFSESTIVCNSLDGSNWGQEQREDHLCFSPGSEVKFTVTFESDKFKVKLPDGHELTFPNRLGHSHLSYLSVRGGFNMSSFKLKE",glycan array binding signal (z-score),[1],3.12
same,glycan array binding signal (z-score),[2],2.35
same,glycan array binding signal (z-score),[3],-0.048
same,glycan array binding signal (z-score),[4],0.137
same,glycan array binding signal (z-score),[5],2.16
same,glycan array binding signal (z-score),[6],2.4
same,glycan array binding signal (z-score),[7],-0.17
same,glycan array binding signal (z-score),[8],-0.193
same,glycan array binding signal (z-score),[9],2.52
same,glycan array binding signal (z-score),[10],8.45
same,glycan array binding signal (z-score),[11],3.75
same,glycan array binding signal (z-score),[12],5.89
same,glycan array binding signal (z-score),[13],13.5
same,glycan array binding signal (z-score),[14],-0.08
same,glycan array binding signal (z-score),[15],-0.254
same,glycan array binding signal (z-score),[16],-0.222
same,glycan array binding signal (z-score),[17],-0.229
same,glycan array binding signal (z-score),[18],-0.268
same,glycan array binding signal (z-score),[19],9.48
same,glycan array binding signal (z-score),[20],-0.111
same,glycan array binding signal (z-score),[21],0.74
same,glycan array binding signal (z-score),[22],0.837
same,glycan array binding signal (z-score),[23],-0.269
same,glycan array binding signal (z-score),[24],-0.237
same,glycan array binding signal (z-score),[25],5.71
same,glycan array binding signal (z-score),[26],-0.215
same,glycan array binding signal (z-score),[27],-0.281
same,glycan array binding signal (z-score),[28],-0.2
same,glycan array binding signal (z-score),[29],-0.28
same,glycan array binding signal (z-score),[30],-0.084
same,glycan array binding signal (z-score),[31],-0.396
same,glycan array binding signal (z-score),[32],-0.272
same,glycan array binding signal (z-score),[33],-0.273
same,glycan array binding signal (z-score),[34],-0.214
same,glycan array binding signal (z-score),[35],-0.292
same,glycan array binding signal (z-score),[36],0.02
same,glycan array binding signal (z-score),[37],-0.229
same,glycan array binding signal (z-score),[38],-0.169
same,glycan array binding signal (z-score),[39],-0.12
same,glycan array binding signal (z-score),[40],-0.008
same,glycan array binding signal (z-score),[41],-0.21
same,glycan array binding signal (z-score),[42],-0.244
same,glycan array binding signal (z-score),[43],-0.212
